# The source made the active and inactive calls.
# Experiments:
# [1] = test system: Plasmodium falciparum Sir2 (PF13_0152, Sir2A); assay: pfSir2 binders on small-molecule microarrays, primary screen, biochemical, small-molecule microarray, 635 nm fluorescence (AID 1098); conditions: small-molecule microarray binding, fluorescence 635 nm; higher = more signal;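 further: score merges spot fluorescence intensity with its signal-to-noise ratio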
# [2] = small-molecule microarray binders of probe aDKK1, primary screen, biochemical, biotinylated probe, 635/667 nm fluorescence (AID 1099); conditions: higher = more signal;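 further: score merges 667nm spot fluorescence with signal to noise across triplicate slides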
# [3] = small-molecule microarray binders of probe aCHRDL2, primary screen, biochemical, biotinylated probe, 635/667 nm fluorescence (AID 1100); conditions: higher = more signal
# [4] = splicing luciferase reporter signal modulators, primary screen, spliceosome inhibition project, cell-based, HEK293, splice +/- reporter (AID 1101); conditions: luminescence, 24 h, higher = more signal, called active from +8 up or from −8 down;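 further: HEK293 cells carrying a splicing-competent luciferase reporter gene; test concentration not given here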
# [5] = target: Fibroblast growth factor 10 (Homo sapiens) (UniProt O15520); assay: FGF10 binders on small-molecule microarrays, primary screen, biochemical, small-molecule microarray, 635 nm fluorescence (AID 1102); conditions: FGF10 binding, fluorescence 635 nm, higher = more signal
# [6] = test system: glycogen synthase kinase-3 (GSK3A per assay name; protocol says GSK3B); assay: GSK3 binders on small-molecule microarrays, primary screen, biochemical, small-molecule microarray, 635 nm fluorescence, GSK3A (AID 1103); conditions: small-molecule microarray binding, fluorescence 635 nm; higher = more signal; further: the record names both GSK3A and GSK3B
# [7] = target: Epidermal growth factor receptor (Homo sapiens) (UniProt P00533); assay: EGFR binders on small-molecule microarrays, primary screen, biochemical, small-molecule microarray, 635 nm fluorescence (AID 1104); conditions: EGFR binding, higher = more signal;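 further: score merges 667 nm emission intensity with spot signal to noise over triplicate slides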
# [8] = target: Follistatin-related protein 3 (Homo sapiens) (UniProt O95633); assay: FSTL3 binders on small-molecule microarrays, primary screen, biochemical, small-molecule microarray, 635 nm fluorescence (AID 1105); conditions: FSTL3 binding, higher = more signal;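 further: score merges emission near 667 nm and signal to noise per printed spot across three slides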
# [9] = target: Dickkopf-related protein 1 (Homo sapiens) (UniProt O94907); assay: DKK1 binders on small-molecule microarrays, primary screen, biochemical, small-molecule microarray, 635 nm fluorescence scan (AID 1106); conditions: DKK1 binding, higher = more signal;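 further: score merges emission near 667 nm with signal to noise over three replicate slides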
# [10] = test system: Inhibin beta A chain (activin A); assay: INHBA (activin A) binders on microarrays, primary screen, biochemical, small-molecule microarray, 635 nm fluorescence scan (AID 1107); conditions: small-molecule microarray binding, higher = more signal;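 further: mouse activin A protein probed at 4.33 µg/mL on printed slides; score merges bound-protein fluorescence near 667 nm with spot signal-to-noise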
# [11] = test system: Human papillomavirus type 1a protein E7 (residues 44-93); assay: HPV1a E7 fragment binders on microarrays, primary screen, biochemical, small-molecule microarray, residues 44-93, 635 nm fluorescence (AID 1108); conditions: small-molecule microarray binding, fluorescence 635 nm; higher = more signal;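 further: E7 fragment applied at 1 µg/mL in TBST for 1 h at 4 C; score combines spot fluorescence with its signal to noise ratio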
# [12] = modulators of HCV replicon luciferase signal, primary screen, HCV replication inhibitor project, Huh7 cells, luciferase reporter (AID 1109); conditions: 48 h, higher = more signal;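 further: huh7 hepatoma cells harbouring a luciferase neomycin HCV replicon reporter; luciferase luminescence as measure of HCV replicon replication; test concentration not given here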
# [13] = target: Left-right determination factor 2 (Homo sapiens) (UniProt O00292); assay: LEFTY2 binders on small-molecule microarrays, primary screen, biochemical, small-molecule microarray, 635 nm fluorescence scan (AID 1110); conditions: LEFTY2 binding, higher = more signal
# [14] = target: Calmodulin-1 (Homo sapiens) (UniProt P0DP23); assay: CALM1 binders on microarrays, EGTA buffer, profiling panel, biochemical, small-molecule microarray, Cy5-labelled CALM1 (AID 1111); conditions: Cy5-CALM1 binding fluorescence, higher = more signal;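 further: labelled calmodulin applied in Tris saline Tween buffer holding calcium plus EGTA and DTT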
# [15] = target: Calmodulin-1 (Homo sapiens) (UniProt P0DP23); assay: calcium-bound CALM1 binders on microarrays, profiling panel, artefact control for SMM control-protein annotation, biochemical, small-molecule microarray, Cy5-labelled CALM1, plus calcium (AID 1112); conditions: Cy5-CALM1 binding fluorescence, higher = more signal;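 further: score merges spot fluorescence with signal to noise from triplicate slides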
# [16] = small-molecule microarray binders of probe aWnt5a, primary screen, biochemical, biotinylated probe, 635/667 nm fluorescence (AID 1113); conditions: higher = more signal;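 further: score merges 667 nm fluorescence intensity with signal-to-noise per printed feature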
# [17] = small-molecule microarray binders of probe aShh, primary screen, biochemical, biotinylated probe, 635/667 nm fluorescence (AID 1114); conditions: higher = more signal;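 further: probe is biotin-labelled aShh protein from a stem cell growth factor screen; measures binding of labelled protein to compounds printed on the slide; score merges feature fluorescence at 667 nm with signal-to-noise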
# [18] = small-molecule microarray binders of probe aNog, primary screen, biochemical, biotinylated probe, 635/667 nm fluorescence (AID 1115); conditions: higher = more signal;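 further: probe is biotinylated aNog protein used at 0.15 µg/mL for 1 h at 4 C; z-score combines 667 nm fluorescence of each spot with its signal to noise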
# [19] = target: Torsin-1A-interacting protein 1 (Homo sapiens) (UniProt Q5JTV8); assay: LAP1 binders from COS7 cell lysate, primary screen, small-molecule microarray, 635/667 nm fluorescence (AID 1116); conditions: COS7-hLAP1 lysate binding, 635 nm fluorescence, higher = more signal
# [20] = target: Alpha-bungarotoxin (Bungarus multicinctus) (UniProt P60615); assay: alpha-bungarotoxin binders on microarray, profiling panel, artefact control for SMM control protein annotation, biochemical, small-molecule microarray, Alexa647 label, 635/667 nm fluorescence (AID 1117); conditions: alpha-BTX-A647 binding fluorescence, higher = more signal
# Sequence of Alpha-bungarotoxin (Bungarus multicinctus) (P60615 whole entry, looked up): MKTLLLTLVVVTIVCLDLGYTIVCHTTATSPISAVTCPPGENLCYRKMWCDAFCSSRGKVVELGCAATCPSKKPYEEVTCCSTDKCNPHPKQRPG
# Sequence of Dickkopf-related protein 1 (Homo sapiens) (O94907 whole entry, looked up): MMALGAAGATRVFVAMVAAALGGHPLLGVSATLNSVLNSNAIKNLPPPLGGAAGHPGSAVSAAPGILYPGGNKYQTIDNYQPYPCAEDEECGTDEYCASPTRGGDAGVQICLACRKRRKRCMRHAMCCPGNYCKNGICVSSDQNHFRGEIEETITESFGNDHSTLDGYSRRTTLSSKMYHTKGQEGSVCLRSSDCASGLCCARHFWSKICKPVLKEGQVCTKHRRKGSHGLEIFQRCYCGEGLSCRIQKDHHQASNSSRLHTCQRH
# Sequence of Left-right determination factor 2 (Homo sapiens) (O00292 whole entry, looked up): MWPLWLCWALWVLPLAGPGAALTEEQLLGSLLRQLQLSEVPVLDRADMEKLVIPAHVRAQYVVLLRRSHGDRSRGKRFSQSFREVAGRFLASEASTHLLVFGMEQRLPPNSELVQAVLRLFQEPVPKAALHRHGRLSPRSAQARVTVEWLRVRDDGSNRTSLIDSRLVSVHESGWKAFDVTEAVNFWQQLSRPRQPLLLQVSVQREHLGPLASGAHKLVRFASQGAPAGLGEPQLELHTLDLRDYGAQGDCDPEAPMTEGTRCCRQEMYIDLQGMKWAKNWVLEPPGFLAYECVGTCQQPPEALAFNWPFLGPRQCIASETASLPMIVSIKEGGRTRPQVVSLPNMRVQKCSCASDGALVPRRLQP
# Sequence of Follistatin-related protein 3 (Homo sapiens) (O95633 whole entry, looked up): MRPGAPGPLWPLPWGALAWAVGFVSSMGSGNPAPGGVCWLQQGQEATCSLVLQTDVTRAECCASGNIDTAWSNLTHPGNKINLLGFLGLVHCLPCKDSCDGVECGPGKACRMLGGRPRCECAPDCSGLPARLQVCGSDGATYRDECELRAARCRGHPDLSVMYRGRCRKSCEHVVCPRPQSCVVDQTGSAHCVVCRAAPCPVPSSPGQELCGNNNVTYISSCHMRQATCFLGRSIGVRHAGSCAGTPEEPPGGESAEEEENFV
# Sequence of Fibroblast growth factor 10 (Homo sapiens) (O15520 whole entry, looked up): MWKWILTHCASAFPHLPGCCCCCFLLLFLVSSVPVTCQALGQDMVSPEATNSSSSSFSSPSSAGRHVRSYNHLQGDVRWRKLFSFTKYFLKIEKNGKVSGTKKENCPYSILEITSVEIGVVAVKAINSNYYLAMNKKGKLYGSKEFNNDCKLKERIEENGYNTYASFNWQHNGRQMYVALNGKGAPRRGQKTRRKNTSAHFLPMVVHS
# Sequence of Epidermal growth factor receptor (Homo sapiens) (P00533 whole entry, looked up): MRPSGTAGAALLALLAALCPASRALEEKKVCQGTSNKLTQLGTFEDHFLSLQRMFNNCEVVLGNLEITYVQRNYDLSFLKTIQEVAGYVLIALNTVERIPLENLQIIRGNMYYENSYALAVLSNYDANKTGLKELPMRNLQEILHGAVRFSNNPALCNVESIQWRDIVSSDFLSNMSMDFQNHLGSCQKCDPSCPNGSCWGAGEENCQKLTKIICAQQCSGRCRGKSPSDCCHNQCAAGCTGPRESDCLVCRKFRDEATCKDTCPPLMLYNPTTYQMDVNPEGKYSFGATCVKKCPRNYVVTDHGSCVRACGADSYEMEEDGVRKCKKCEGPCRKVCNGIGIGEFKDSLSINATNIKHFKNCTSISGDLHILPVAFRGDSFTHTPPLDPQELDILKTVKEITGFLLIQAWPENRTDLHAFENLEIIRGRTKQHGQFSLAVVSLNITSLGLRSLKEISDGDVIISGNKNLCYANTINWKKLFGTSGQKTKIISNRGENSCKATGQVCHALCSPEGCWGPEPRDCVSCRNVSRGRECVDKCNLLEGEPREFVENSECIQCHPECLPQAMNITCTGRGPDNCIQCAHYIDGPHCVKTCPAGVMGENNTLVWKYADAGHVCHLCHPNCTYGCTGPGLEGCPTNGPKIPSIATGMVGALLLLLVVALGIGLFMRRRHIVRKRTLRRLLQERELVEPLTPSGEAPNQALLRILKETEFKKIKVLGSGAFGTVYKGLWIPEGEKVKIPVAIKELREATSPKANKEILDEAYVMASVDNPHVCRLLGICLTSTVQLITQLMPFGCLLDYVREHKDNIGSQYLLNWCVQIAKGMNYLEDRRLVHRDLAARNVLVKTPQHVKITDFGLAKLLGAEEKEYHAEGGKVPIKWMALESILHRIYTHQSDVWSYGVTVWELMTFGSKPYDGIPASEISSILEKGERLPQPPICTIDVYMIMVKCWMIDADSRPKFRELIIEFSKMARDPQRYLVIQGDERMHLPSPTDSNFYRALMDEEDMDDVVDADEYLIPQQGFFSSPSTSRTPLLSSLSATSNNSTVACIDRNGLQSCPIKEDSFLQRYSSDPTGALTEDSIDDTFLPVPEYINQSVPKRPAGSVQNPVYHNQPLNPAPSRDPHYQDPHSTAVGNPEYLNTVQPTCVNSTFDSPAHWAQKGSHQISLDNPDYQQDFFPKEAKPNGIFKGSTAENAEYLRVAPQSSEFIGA
# Sequence of Torsin-1A-interacting protein 1 (Homo sapiens) (Q5JTV8 whole entry, looked up): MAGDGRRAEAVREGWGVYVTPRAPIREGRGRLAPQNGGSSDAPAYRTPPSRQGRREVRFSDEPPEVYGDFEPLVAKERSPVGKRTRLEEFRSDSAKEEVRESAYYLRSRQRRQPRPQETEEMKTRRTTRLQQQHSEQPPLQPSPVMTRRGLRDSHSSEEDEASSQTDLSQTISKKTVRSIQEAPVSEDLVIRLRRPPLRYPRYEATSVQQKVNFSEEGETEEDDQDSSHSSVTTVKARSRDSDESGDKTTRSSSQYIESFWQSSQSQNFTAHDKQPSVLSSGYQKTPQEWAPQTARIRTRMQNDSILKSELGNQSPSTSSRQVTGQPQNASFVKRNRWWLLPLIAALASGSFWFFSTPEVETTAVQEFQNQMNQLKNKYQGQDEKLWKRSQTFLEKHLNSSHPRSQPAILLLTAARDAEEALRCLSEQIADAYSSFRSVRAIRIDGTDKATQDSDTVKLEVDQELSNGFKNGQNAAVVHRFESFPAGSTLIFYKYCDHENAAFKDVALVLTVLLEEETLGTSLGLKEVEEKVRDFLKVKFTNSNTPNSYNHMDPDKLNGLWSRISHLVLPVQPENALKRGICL
SMILES,composite z-score [1],composite z-score [2],composite z-score [3],z-score [4],composite z-score [5],composite z-score [6],composite z-score [7],composite z-score [8],composite z-score [9],composite z-score [10],composite z-score [11],z-score [12],composite z-score [13],composite z-score [14],composite z-score [15],composite z-score [16],composite z-score [17],composite z-score [18],composite z-score [19],composite z-score [20]
CCCCC(O)C1C=CC2C(=O)N(Cc3ccccc3)C(=O)C2N1n1cnnc1 (stereo not given),0.769,-0.0884,0.213,-0.75 (inactive),0.303,0.144,0.188,0.412,0.178,1.05,1.13,-1.09,0.23,0.0285,-0.163,-0.0087,0.13,-0.0351,0.208,0.274
COC(=O)c1ccc(OC)c(/C=C\CC(CCc2ccccc2)OC(=O)c2ccncc2)c1 (stereo not given),-0.734,-0.264,0.705,-0.387 (inactive),0.253,-0.453,0.651,1.37,0.697,1.81,-0.0796,-0.578,1.45,-1.61,-1.72,-0.25,-0.117,-0.385,0.489,1.65
CN(C)CCCCCCNC(=O)[C@@H]1C[C@@H]2C(=O)NCC(=O)N2[C@@H]1c1ccc(O)cc1,1.25,-0.0528,-0.29,-0.326 (inactive),1.4,1.36,0.59,1.46,1.19,0.678,1.33,0.589,0.932,-1.53,-1.89,0.0785,0.46,-0.213,1.96,1.83
CCCC[C@@H](O)C1=C(COc2ccccc2)Cn2c(=O)n(-c3ccccc3)c(=O)n2[C@H]1CO,-0.229,-0.396,-0.444,-2.11 (inactive),0.217,0.106,0.111,-0.423,-0.0681,0.606,-0.616,-1.52,0.0253,-0.634,-0.116,-0.124,-0.248,-0.182,-0.222,-1.62
COCCCNC(=O)[C@]1(Cc2ccccc2)N=C(c2ccc(OCCCO)cc2)O[C@@H]1c1ccccc1N=[N+]=[N-],0.816,0.346,0.879,-1.51 (inactive),1.26,1.33,-0.184,0.481,-0.267,0.618,1.24,-3.4,-0.314,1.61,0.24,0.008,-0.0866,0.433,0.997,0.974
COC(=O)[C@@]1(Cc2ccccc2)[C@H]2c3cc(C(=O)N4CCCC4)n(Cc4ccccc4)c3C[C@H]2CN1C(=O)c1ccccc1,1.1,0.854,0.94,-2.8 (inactive),1.12,0.882,0.0075,0.96,-0.197,0.675,1.45,-2.45,-0.347,1.42,0.168,0.0362,0.356,1.48,0.55,0.401
COc1ccc([Si](C)(C)[C@@H]2[C@@H](CCO)O[C@]3(C(=O)N(Cc4ccc(N5C(=O)c6ccccc6Oc6ccccc65)cc4)c4ccccc43)[C@H]2C)cc1,-0.364,-0.0754,0.543,-0.853 (inactive),-0.791,-1.07,-1.57,-0.644,-0.815,-0.557,-0.0261,-4.95,-1.16,0.322,0.751,-0.0643,-0.138,-0.358,-1.06,0.0794
O=C(Nc1cc(Br)ccc1C(=O)NCc1cccc(O)c1)c1ccccc1,0.487,0.429,-0.339,-0.419 (inactive),0.394,0.476,0.379,0.148,0.257,-0.0621,0.27,-2.32,0.547,1.48,0.22,0.0297,-0.252,-0.75,0.888,1.36
O=C1N(CCS(=O)(=O)c2ccccc2)c2ccccc2[C@H]2OC(c3ccc(OCCCO)cc3)=N[C@@]12CCS(=O)(=O)c1ccccc1,1.31,1.59,1.16,-0.0214 (inactive),1.35,1.31,0.736,1.31,0.9,1.29,1.13,0.208,0.98,0.589,0.362,0.385,0.359,1.29,0.475,0.96
CN1C(=O)C2C=CC(C(O)c3ccc(F)cc3)N(N3CCCCC3)C2C1=O (stereo not given),1.56,1.3,1.33,0.981 (inactive),0.252,0.432,-0.406,-0.0733,-1.3,1.23,0.491,0.269,-0.781,1.72,1.23,0.212,0.949,0.893,2.05,0.164
CC(C)CNC(=O)[C@@]1(C)c2ccccc2C(=O)N(Cc2ccccc2)[C@H]1c1ccc(CO)cc1,0.651,0.569,1.19,0.622 (inactive),-1.21,-1.01,-1.56,-2.11,-1.88,-1.02,-0.205,0.0768,-1.55,-1.21,0.431,-0.192,-0.0735,-0.327,0.055,-0.905
CC(C)C(CO)N1C(=O)[C@@H]2[C@H]3C(=O)OCC=C[C@H]3OC23C=CCN(Cn2nnc4ccccc42)C(=O)[C@@H]13 (stereo not given in full),0.335,-0.374,0.465,0.184 (inactive),-0.777,-1.05,-0.851,-1.41,-1.18,-1.33,-0.484,-0.634,-0.734,-0.323,0.608,-0.226,0.35,-0.358,-0.273,-0.284
